14 compounds from PubChem BioAssay (NCATS) can be followed below.

SMILES strings stand for the structures. Records with an inconclusive call do not appear. A call without a number means that no potency is given here. Active and inactive are the calls of the source. The call rests on the fitted dose curve; in most records, active means well fitted inhibition curve with a large enough effect; inconclusive means small, poorly fitted or top-dose-only effect; inactive means flat fitted curve, though single readings scatter.

For this experiment, the system named is CP260. In words: qHTS profiling for inhibitors of Plasmodium falciparum proliferation (AID 504749). Further: nearly all actives have a fitted effect of over 60% in size. As to conditions: P. falciparum in erythrocytes, SYBR Green DNA, 72 h; series mostly up to 28.7 µM. An outline of the steps: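 Each compound contacts P. falciparum-infected red blood cells for 72 h at 37 C; lysis buffer (Tris, EDTA, saponin, Triton X, SYBR Green I) is added and fluorescence measured next morning; values normalized to controls.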
For orientation: qHTS replaces the single test concentration by a dilution series.
For the compound `CC/C=C\C/C=C\C/C=C\C/C=C\C/C=C\C/C=C\CCC(=O)O`, the Potency entry was “inactive”.
On to `COc1cc2c(cc1OC)[C@@H](Cc1cc(OC)c(OC)c(OC)c1)[N+](C)(CCCOC(=O)CC/C=C/CCC(=O)OCCC[N+]1(C)CCc3cc(OC)c(OC)cc3[C@H]1Cc1cc(OC)c(OC)c(OC)c1)CC2` (some centres undefined), for which the Potency result was “inactive”.
Regarding `CCCOC(=O)c1ccccc1O`, the Potency result was “inactive”.
With `CC/C=C\C/C=C\C/C=C\CCCCCCCC(=O)O`, the Potency entry is “inactive”.
In the case of `NC(=O)[C@H]1O[C@@H](O)[C@H](O)[C@@H](O)[C@@H]1O`, the Potency entry is “inactive”.
Next, `CCCCCCCCCCCCOCCCN`: “inactive”; `CC(C)(C)c1ccc2c(S(=O)(=O)O)c(C(C)(C)C)ccc2c1`: “inactive”; `COC(=O)CCC[N+](C)(C)C`: “inactive”.
Consider `CNC(=O)OCc1cccc(COC(=O)NC)n1`, for which the Potency result was “inactive”.
Regarding `O=C(NCCNCC(O)COc1ccc(O)cc1)N1CCOCC1` (centres undefined), the Potency result is “inactive”.
For `OC[C@H]1O[C@@H]2O[C@H]3[C@H](O)[C@@H](O)[C@@H](O[C@H]4[C@H](O)[C@@H](O)[C@@H](O[C@H]5[C@H](O)[C@@H](O)[C@@H](O[C@H]6[C@H](O)[C@@H](O)[C@@H](O[C@H]7[C@H](O)[C@@H](O)[C@@H](O[C@H]1[C@H](O)[C@H]2O)O[C@@H]7CO)O[C@@H]6CO)O[C@@H]5CO)O[C@@H]4CO)O[C@@H]3CO` the value was “inactive”.
With `CCCCCCCCCCCCCCCCCCCCCC(=O)Nc1ccn([C@@H]2O[C@H](CO)[C@@H](O)[C@@H]2O)c(=O)n1`, the Potency result was “inactive”.
Next, `CCCCCCCCCCCCCCCCCC[N+](C)(C)CCC[Si](OC)(OC)OC`: “inactive”; `OB(O)O`: “inactive”.
